# The supplement of paper PMC8728848
# Many of the other results were omitted from the sample, so the strongest signals are more common in it than they were.
# Experiments:
# Assay in all cases: glycan array binding signal (z-score within array); higher = stronger binding
# [1] = tested on: GlcNAc(b1-3)Gal(b1-4)GlcNAc(b1-3)Gal(b1-4)GlcNAc(b1-2)[GlcNAc(b1-3)Gal(b1-4)GlcNAc(b1-3)Gal(b1-4)GlcNAc(b1-6)]Man(a1-6)[GlcNAc(b1-3)Gal(b1-4)GlcNAc(b1-3)Gal(b1-4)GlcNAc(b1-2)Man(a1-3)]Man(b1-4)GlcNAc(b1-4)[Fuc(a1-6)]GlcNAc; conditions: glycan notation: IUPAC condensed, linker removed
# Outline: (§1)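 From the Consortium for Functional Glycomics database, 3228 arrays were curated, keeping only those whose protein sequence was available. Binding is given as a within-array Z-score averaged across arrays sharing a protein sequence and across linkers. Negative Z-scores can be read as non-binding.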
# [2] = tested on: GlcNAc(b1-3)Gal(b1-4)GlcNAc(b1-3)Gal(b1-4)GlcNAc(b1-3)Gal(b1-4)GlcNAc(b1-2)Man(a1-3)[GlcNAc(b1-3)Gal(b1-4)GlcNAc(b1-3)Gal(b1-4)GlcNAc(b1-3)Gal(b1-4)GlcNAc(b1-2)Man(a1-6)]Man(b1-4)GlcNAc(b1-4)[Fuc(a1-6)]GlcNAc; conditions: glycan notation: IUPAC condensed, linker removed
# Outline: as §1
# [3] = tested on: GlcNAc(b1-3)Gal(b1-4)GlcNAc(b1-3)Gal(b1-4)GlcNAc(b1-3)Gal(b1-4)GlcNAc(b1-3)Gal(b1-4)GlcNAc(b1-2)Man(a1-3)[GlcNAc(b1-3)Gal(b1-4)GlcNAc(b1-3)Gal(b1-4)GlcNAc(b1-3)Gal(b1-4)GlcNAc(b1-3)Gal(b1-4)GlcNAc(b1-2)Man(a1-6)]Man(b1-4)GlcNAc(b1-4)GlcNAc; conditions: glycan notation: IUPAC condensed, linker removed; mutation: R125K
# Outline: as §1
# [4] = tested on: GlcNAc(b1-3)Gal(b1-4)GlcNAc(b1-3)Gal(b1-4)GlcNAc(b1-2)Man(a1-3)[GlcNAc(b1-3)Gal(b1-4)GlcNAc(b1-3)Gal(b1-4)GlcNAc(b1-2)Man(a1-6)]Man(b1-4)GlcNAc(b1-4)[Fuc(a1-6)]GlcNAc; conditions: glycan notation: IUPAC condensed, linker removed
# Outline: as §1
# [5] = tested on: GlcNAc(b1-3)Gal(b1-4)GlcNAc(b1-3)Gal(b1-4)GlcNAc(b1-3)Gal(b1-4)GlcNAc(b1-2)Man(a1-3)[GlcNAc(b1-3)Gal(b1-4)GlcNAc(b1-3)Gal(b1-4)GlcNAc(b1-3)Gal(b1-4)GlcNAc(b1-2)Man(a1-6)]Man(b1-4)GlcNAc(b1-4)GlcNAc; conditions: glycan notation: IUPAC condensed, linker removed
# Outline: as §1
# [6] = tested on: GlcNAc(b1-3)Gal(b1-4)GlcNAc(b1-3)Gal(b1-4)GlcNAc(b1-3)Gal(b1-4)GlcNAc(b1-2)[GlcNAc(b1-3)Gal(b1-4)GlcNAc(b1-3)Gal(b1-4)GlcNAc(b1-3)Gal(b1-4)GlcNAc(b1-6)]Man(a1-6)[GlcNAc(b1-3)Gal(b1-4)GlcNAc(b1-3)Gal(b1-4)GlcNAc(b1-3)Gal(b1-4)GlcNAc(b1-2)Man(a1-3)]Man(b1-4)GlcNAc(b1-4)[Fuc(a1-6)]GlcNAc; conditions: glycan notation: IUPAC condensed, linker removed
# Outline: as §1
# [7] = tested on: GlcNAc(b1-3)Gal; conditions: glycan notation: IUPAC condensed, linker removed
# Outline: as §1
# [8] = tested on: GlcNAc(b1-3)Gal(b1-4)Glc; conditions: glycan notation: IUPAC condensed, linker removed
# Outline: as §1
# [9] = tested on: GlcNAc(b1-3)Gal(b1-4)GlcNAc; conditions: glycan notation: IUPAC condensed, linker removed
# Outline: as §1
# [10] = tested on: GlcNAc(b1-3)Gal(b1-4)GlcNAc(b1-3)Gal(b1-4)GlcNAc; conditions: glycan notation: IUPAC condensed, linker removed
# Outline: as §1
# Neurocan (Homo sapiens), O14594, sequence (O14594 other isoform, or with tags, fused parts or gaps): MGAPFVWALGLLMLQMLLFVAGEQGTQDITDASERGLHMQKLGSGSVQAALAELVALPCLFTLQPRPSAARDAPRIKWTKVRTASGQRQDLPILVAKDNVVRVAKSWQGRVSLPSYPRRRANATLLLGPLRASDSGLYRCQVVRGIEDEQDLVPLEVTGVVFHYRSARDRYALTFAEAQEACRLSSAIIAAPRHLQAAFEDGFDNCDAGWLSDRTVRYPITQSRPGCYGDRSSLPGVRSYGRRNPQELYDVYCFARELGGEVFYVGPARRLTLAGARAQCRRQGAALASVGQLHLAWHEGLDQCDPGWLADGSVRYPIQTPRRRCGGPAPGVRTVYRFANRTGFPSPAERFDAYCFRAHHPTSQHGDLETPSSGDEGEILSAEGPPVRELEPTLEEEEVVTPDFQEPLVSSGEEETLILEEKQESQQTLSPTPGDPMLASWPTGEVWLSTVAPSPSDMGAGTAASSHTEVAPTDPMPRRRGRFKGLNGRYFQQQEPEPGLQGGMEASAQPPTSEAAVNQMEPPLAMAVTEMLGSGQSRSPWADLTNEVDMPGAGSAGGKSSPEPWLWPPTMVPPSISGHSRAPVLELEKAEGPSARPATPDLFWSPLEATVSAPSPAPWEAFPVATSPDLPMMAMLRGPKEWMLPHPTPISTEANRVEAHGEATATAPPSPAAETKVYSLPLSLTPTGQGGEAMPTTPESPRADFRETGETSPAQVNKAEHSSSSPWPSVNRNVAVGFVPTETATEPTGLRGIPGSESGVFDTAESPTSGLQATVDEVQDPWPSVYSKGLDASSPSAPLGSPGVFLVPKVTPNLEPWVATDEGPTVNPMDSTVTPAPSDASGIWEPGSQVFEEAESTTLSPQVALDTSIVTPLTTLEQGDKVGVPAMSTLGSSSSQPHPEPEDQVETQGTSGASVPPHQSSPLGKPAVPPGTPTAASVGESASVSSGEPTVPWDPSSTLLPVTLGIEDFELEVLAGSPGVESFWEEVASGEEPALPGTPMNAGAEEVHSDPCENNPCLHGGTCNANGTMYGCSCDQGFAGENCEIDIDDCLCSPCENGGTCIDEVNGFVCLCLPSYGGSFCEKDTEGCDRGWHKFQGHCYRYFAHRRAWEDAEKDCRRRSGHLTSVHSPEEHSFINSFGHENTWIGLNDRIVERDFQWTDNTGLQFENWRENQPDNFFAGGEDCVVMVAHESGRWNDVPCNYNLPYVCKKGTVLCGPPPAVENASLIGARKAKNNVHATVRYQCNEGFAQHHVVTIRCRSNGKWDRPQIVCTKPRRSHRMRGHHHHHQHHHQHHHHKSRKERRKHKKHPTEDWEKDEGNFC
# Regenerating Gene IV (Homo sapiens), Q9BYZ8, sequence (Q9BYZ8 whole entry, looked up): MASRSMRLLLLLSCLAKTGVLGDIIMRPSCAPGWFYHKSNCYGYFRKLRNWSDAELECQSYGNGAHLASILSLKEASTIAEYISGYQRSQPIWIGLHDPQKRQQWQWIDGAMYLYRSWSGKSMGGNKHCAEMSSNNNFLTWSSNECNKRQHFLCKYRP
# SRLC (Mus musculus), Q8VIF6, sequence (Q8VIF6 other isoform, or with tags, fused parts or gaps): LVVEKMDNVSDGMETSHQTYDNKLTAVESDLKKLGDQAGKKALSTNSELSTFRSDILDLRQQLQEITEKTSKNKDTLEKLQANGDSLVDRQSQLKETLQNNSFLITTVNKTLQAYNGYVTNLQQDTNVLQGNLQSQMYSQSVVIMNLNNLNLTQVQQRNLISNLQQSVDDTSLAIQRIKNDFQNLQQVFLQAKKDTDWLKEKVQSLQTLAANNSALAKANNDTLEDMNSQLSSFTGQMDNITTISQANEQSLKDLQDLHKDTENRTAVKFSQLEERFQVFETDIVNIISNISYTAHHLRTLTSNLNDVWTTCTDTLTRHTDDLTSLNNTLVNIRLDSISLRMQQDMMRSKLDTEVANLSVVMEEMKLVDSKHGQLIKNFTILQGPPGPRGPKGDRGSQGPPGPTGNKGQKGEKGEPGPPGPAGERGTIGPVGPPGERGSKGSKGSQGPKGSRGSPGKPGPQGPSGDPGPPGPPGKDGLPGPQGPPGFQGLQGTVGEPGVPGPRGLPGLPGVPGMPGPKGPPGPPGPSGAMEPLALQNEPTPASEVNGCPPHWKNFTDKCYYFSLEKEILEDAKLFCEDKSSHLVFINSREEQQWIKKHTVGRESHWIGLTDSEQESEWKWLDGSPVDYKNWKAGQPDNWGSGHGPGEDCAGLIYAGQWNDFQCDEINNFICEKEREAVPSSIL
# PILRb (Mus musculus), Q2YSF2, sequence (Q2YSF2 entry or part of it): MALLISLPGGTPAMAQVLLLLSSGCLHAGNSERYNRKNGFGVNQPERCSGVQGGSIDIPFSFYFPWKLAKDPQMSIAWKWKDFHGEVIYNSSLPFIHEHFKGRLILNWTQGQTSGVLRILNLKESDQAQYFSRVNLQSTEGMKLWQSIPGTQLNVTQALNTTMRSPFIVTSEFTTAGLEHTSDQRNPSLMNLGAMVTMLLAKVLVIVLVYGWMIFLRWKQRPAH
# 6RG (Lolium perenne), sequence (chain, as listed by the source): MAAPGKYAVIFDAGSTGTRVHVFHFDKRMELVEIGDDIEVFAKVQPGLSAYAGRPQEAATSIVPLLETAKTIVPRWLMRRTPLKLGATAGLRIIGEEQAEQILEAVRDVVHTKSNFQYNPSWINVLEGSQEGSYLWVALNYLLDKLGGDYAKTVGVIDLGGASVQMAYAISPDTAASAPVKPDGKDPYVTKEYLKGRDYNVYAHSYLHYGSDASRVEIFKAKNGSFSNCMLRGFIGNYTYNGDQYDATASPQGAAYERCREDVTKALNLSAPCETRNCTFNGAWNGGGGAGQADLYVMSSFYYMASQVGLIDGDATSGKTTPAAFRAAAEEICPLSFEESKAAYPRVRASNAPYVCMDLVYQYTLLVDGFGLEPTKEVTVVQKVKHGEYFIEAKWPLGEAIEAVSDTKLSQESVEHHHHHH
# wLAT-1A (Homo sapiens), Q01650, sequence (Q01650 whole entry): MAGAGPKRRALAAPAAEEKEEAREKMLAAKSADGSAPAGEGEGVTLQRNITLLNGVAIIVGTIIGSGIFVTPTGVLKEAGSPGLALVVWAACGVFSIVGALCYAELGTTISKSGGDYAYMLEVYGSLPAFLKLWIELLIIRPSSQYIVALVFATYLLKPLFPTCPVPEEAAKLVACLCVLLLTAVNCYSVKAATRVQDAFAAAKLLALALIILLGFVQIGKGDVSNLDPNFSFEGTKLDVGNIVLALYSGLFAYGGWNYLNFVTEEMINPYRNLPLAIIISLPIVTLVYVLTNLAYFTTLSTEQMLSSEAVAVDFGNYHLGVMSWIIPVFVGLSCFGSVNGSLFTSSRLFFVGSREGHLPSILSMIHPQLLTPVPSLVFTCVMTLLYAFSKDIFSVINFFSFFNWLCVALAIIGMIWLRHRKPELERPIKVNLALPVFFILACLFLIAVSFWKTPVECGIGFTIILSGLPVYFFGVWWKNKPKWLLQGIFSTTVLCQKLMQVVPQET
# Avaren (Actinomycete K97), sequence (chain, as listed by the source): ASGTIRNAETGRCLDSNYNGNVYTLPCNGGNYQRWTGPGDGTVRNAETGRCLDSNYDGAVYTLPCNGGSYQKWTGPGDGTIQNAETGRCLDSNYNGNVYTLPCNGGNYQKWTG
substance,measurement,setting,value
"Siglec-8 (Homo sapiens), Q9NYZ4",glycan array binding signal (z-score),[1],0.434
same,glycan array binding signal (z-score),[2],0.693
same,glycan array binding signal (z-score),[3],-0.017
MpAFP RI GFP (Marinomonas primoryensis),glycan array binding signal (z-score),[4],2.86
same,glycan array binding signal (z-score),[1],1.29
same,glycan array binding signal (z-score),[5],4.26
same,glycan array binding signal (z-score),[6],1.39
"Regenerating Gene IV (Homo sapiens), Q9BYZ8",glycan array binding signal (z-score),[7],-0.345
Avaren (Actinomycete K97),glycan array binding signal (z-score),[1],-0.046
"wLAT-1A (Homo sapiens), Q01650",glycan array binding signal (z-score),[8],-0.411
"PILRb (Mus musculus), Q2YSF2",glycan array binding signal (z-score),[9],-0.214
"Neurocan (Homo sapiens), O14594",glycan array binding signal (z-score),[9],-1.33
same,glycan array binding signal (z-score),[7],-0.097
"SRLC (Mus musculus), Q8VIF6",glycan array binding signal (z-score),[10],-0.205
6RG (Lolium perenne),glycan array binding signal (z-score),[10],-0.272
